Source: PubChem BioAssay (Tox21)
Records with an inconclusive call do not appear. Unmarked numbers belong to inactive results. Calls of active or inactive are those of the source. The call rests on the fitted dose curve; in most records, active means well fitted cell-killing curve with a large enough effect in the repeat runs; inconclusive means weak or mixed curves, or effect the other way; inactive means no such curve, though single readings can be large or run the other way.

test: qHTS assay to identify small molecule antagonists of the progesterone receptor (PR) signaling pathway - cell viability counter screen (AID 1346798); conditions: PR-UAS-bla HEK293T viability, CellTiter-Glo luminescence, 16 h; series mostly up to 92.4 µM; activity change, negative = cytotoxicity: at the top concentration; further: nearly all actives have a fitted effect of over 50% in size
How it was run: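 HEK293T PR-UAS-bla, 2% charcoal-stripped FBS; 4 hr pre-plate; cpd + R5020, 16 h 37C; LiveBLAzer read first; then CellTiter-Glo 30 min RT, luminescence.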
On the % scale 0 is the no-effect control and ±100 the full control effect; potency means the concentration at half of the fitted maximal effect.

Row | SMILES | activity change, negative = cytotoxicity | Potency
1 | CC/C=C(\C)C=O | -12.7% | –
2 | O=C(O)CN(CCCN(CC(=O)O)CC(=O)O)CC(=O)O | -17.6% [at 18.9 µM] | –
3 | CSc1ccc(O)cc1C | – | 61.1 µM (active)
4 | O=c1cc[nH]cc1 | -11.7% | –
5 | CN1CCN(CCCN2c3ccccc3Sc3ccc(Cl)cc32)CC1 | – | 21.1 µM (active)
6 | CCOc1nc(F)cc2nc(S(=O)(=O)Nc3c(Cl)cccc3C(=O)OC)nn12 | -14.7% | –
7 | Cn1ccnc1 | -3.61% | –
8 | CCCCCCCCCCCCS(=O)(=O)Cl | -16% [at 18.9 µM] | –
9 | CCN(CCC#N)c1ccc(N=Nc2ccc([N+](=O)[O-])cc2)cc1 | 8.38% | –
10 | CC(C)C(=O)C(C)C | -7.94% | –
11 | CCN(CC)c1ccc2c(c1)Oc1cc(N(CC)CC)ccc1C21OC(=O)c2ccccc21 | 11.2% [at 42.5 µM] | –
12 | Cc1cc(Br)ccc1NC(=O)CCl | – | 15.4 µM (active)
13 | N#Cc1nc(Cl)c(Cl)c(Cl)c1Cl | – | 24.3 µM (active)
14 | [Cl][Eu]([Cl])[Cl] | 7.75% | –
15 | N#CCCOCCC#N | -4.77% | –
16 | Oc1cccc2c(O)cccc12 | -27.6% | –
17 | Nc1ccc(F)c([N+](=O)[O-])c1 | -16.5% | –
18 | CC(=O)CC(N)=O | -7.22% | –
19 | Oc1ccc(C2(c3ccc(O)c(C4CCCCC4)c3)CCCCC2)cc1C1CCCCC1 | – | 43.3 µM (active)
20 | C=CC(=O)OCCOC1C2CCC1C1CC=CC12 (centres undefined) | 13.6% [at 18.9 µM] | –
21 | CC(C=O)c1ccccc1 (centres undefined) | -4.39% | –
22 | CCCC(C)C=O (centres undefined) | 4.09% | –
23 | C=CC(=O)O[C@H]1C[C@@H]2CC[C@@]1(C)C2(C)C | 1.16% | –
24 | O=C1OC(=O)c2cc(-c3ccc4c(c3)C(=O)OC4=O)ccc21 | -23.5% | –
